Calls of active or inactive are those of the source.
Columns and labels:
Albumin (Bos taurus) = Albumin (Bos taurus) (UniProt P02769); assay: bovine serum albumin binders on microarray, profiling panel, artefact control for SMM control protein annotation, biochemical, small-molecule microarray, Alexa647 label, 635/667 nm fluorescence (AID 1118); conditions: BSA-A647 binding, fluorescence 635 nm, higher = more signal;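 note: score merges 667 nm emission intensity and signal-to-noise per printed compound spot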
[1] = small-molecule microarray binders of probe aXIP, primary screen, biochemical, NeuroSMM set, 635/667 nm fluorescence (AID 1119); conditions: higher = more signal, called active from +8 up or from −8 down;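 note: probe is the protein aXip251-270 applied at 1 µg/mL to compound-printed slides; binding of probe to printed compounds measured as 667 nm fluorescence plus signal to noise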
[2] = small-molecule binders of probe aNOTCH3, primary screen, biochemical, small-molecule microarray, 635/667 nm fluorescence (AID 1120); conditions: higher = more signal;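 note: probe is a biotin-tagged antibody raised against NOTCH3 rather than NOTCH3 protein; score merges spot fluorescence near 667 nm with spot signal to noise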
[3] = small-molecule binders of probe aNOTCH2, primary screen, biochemical, small-molecule microarray, 635/667 nm fluorescence (AID 1121); conditions: higher = more signal;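 note: score merges feature fluorescence read at 667 nm with its signal to noise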
[4] = target: Carbonic anhydrase 2 (Homo sapiens) (UniProt P00918); assay: CAII small-molecule binders, profiling panel, biochemical, small-molecule microarray, Alexa647-labelled CAII (AID 1122); conditions: CAII-A647 binding fluorescence, higher = more signal
[5] = COS7 lysate on small-molecule microarray, probe aHis, 635 nm (AID 1123); conditions: COS7 cell lysate, fluorescence, higher = more signal;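 note: z-score combines 667nm fluorescence intensity with signal-to-noise per printed compound spot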
[6] = compound binding in COS7 lysate, probe aLAP1, primary screen, cell lysate, small-molecule microarray (AID 1124); conditions: probe aLAP1, fluorescence, higher = more signal;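 note: lysate comes from COS7 cells expressing LAP1 and is applied at 0.3 µg/mL; score merges spot fluorescence near 667 nm with signal-to-noise over triplicate slides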
Sam68 (KHDRBS1) = assay: Sam68 small-molecule binders, primary screen, biochemical, small-molecule microarray, 635 nm fluorescence (AID 1125); conditions: small-molecule microarray binding, higher = more signal;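 note: score merges 667 nm channel intensity with signal to noise over triplicate slides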
[7] = test system: Chordin-like protein 2 (CHRDL2); assay: CHRDL2 small-molecule binders, primary screen, biochemical, small-molecule microarray, 635 nm fluorescence (AID 1126); conditions: small-molecule microarray binding, fluorescence 635 nm; higher = more signal;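 note: printed compound slides probed with Chrdl2 protein at 4 µg/mL for 1 h at 4 C; score merges 667 nm emission intensity with signal to noise over three replicate slides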
[8] = target: Concanavalin-A (Canavalia ensiformis) (UniProt P02866); assay: ConA small-molecule binders, primary screen, artefact control for SMM control protein annotation, biochemical, small-molecule microarray, Alexa647 label, 635 nm (AID 1127); conditions: ConA-A647 binding fluorescence, higher = more signal;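 note: z combines 667 nm emission intensity with signal-to-noise across three replicate slides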
[9] = anti-His antibody binders, primary screen, artefact control for SMM control protein annotation, biochemical, small-molecule microarray, 635 nm fluorescence (AID 1128); conditions: anti-His Alexa647 antibody binding, higher = more signal;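 note: score merges feature fluorescence with signal-to-noise for each printed compound spot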
[10] = test system: Human papillomavirus type 1a E7 protein (residues 1-88); assay: HPV1a E7 small-molecule binders, primary screen, biochemical, small-molecule microarray, residues 1-88, 635 nm (AID 1129); conditions: small-molecule microarray binding, fluorescence 635 nm; higher = more signal
[11] = target: Focal adhesion kinase 1 (Homo sapiens) (UniProt Q05397); assay: small-molecule microarray binders of FAK, primary screen, biochemical, 635/667 nm fluorescence, BSA, DTT (AID 1130); conditions: PTK2 binding, 635 nm fluorescence, higher = more signal;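 note: composite of spot emission at 667 nm and signal to noise over triplicate slides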
[12] = test system: Fibrinogen (Alexa647-labelled); assay: fibrinogen binders on compound microarrays, profiling panel, artefact control for SMM control-protein annotation, biochemical, small-molecule microarray, 635/667 nm fluorescence (AID 1131); conditions: fibrinogen-A647 binding fluorescence, higher = more signal;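 note: z-score merges 667 nm fluorescence with per-spot signal-to-noise over triplicate slides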
[13] = target: Follistatin (Homo sapiens) (UniProt P19883); assay: follistatin binders on small-molecule microarrays, primary screen, biochemical, small-molecule microarray, 635/667 nm fluorescence (AID 1132); conditions: FST binding, 635 nm fluorescence, higher = more signal
[14] = target: Fibroblast growth factor 2 (Homo sapiens) (UniProt P09038); assay: FGF2 binders on small-molecule microarrays, primary screen, biochemical, small-molecule microarray, 635/667 nm fluorescence (AID 1133); conditions: small-molecule microarray binding, FGF2, fluorescence 635/667; higher = more signal
[15] = mitochondrial membrane potential change in A549 cells, profiling panel, cell-based, JC-1 fluorescence, basal, 24 h, 100 nL (AID 1138); conditions: higher = more signal;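 note: A549 lung adenocarcinoma cells under basal conditions with no added stimulus; test concentration not given here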
Lefty1 = Lefty1 binders on small-molecule microarrays, primary screen, biochemical, small-molecule microarray, 635/667 nm fluorescence (AID 1139); conditions: small-molecule microarray binding, fluorescence 635/667; higher = more signal
[16] = test system: wheat germ agglutinin (Triticum aestivum), Alexa647-labelled; assay: wheat germ agglutinin binders on compound microarrays, profiling panel, artefact control for SMM control-protein annotation, biochemical, small-molecule microarray, 635/667 nm fluorescence (AID 1140); conditions: WGA-A647 binding, 635 nm fluorescence, higher = more signal;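 note: score merges 667 nm feature emission with signal to noise over triplicate slides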
[17] = target: Luciferin 4-monooxygenase (Photinus pyralis) (UniProt P08659); assay: firefly luciferase enzyme inhibitors, primary screen, biochemical, luminescence, purified enzyme, 2006 set (AID 1141); conditions: SteadyGlo luminescence, 30 min, higher = more signal, called active from +8 up or from −8 down;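 note: cell-free assay with purified firefly luciferase at 100 ng per well in PBS; test concentration not given here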
Chain of Luciferin 4-monooxygenase (Photinus pyralis) (P08659 whole entry, looked up): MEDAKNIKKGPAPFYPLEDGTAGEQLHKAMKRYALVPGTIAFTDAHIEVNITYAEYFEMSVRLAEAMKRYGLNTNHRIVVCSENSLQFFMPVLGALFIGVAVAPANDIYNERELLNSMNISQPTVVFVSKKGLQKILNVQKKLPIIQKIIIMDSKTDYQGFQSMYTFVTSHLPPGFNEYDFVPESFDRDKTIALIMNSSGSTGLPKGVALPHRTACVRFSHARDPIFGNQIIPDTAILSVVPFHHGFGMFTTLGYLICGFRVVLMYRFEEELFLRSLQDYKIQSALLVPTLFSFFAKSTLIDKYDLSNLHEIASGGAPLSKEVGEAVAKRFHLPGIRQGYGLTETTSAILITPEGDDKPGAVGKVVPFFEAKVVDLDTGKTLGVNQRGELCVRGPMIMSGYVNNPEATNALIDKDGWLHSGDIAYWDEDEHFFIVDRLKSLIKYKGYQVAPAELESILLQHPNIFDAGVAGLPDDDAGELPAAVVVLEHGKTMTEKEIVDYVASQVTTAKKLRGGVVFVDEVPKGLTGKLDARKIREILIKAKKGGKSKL

Chain of Fibroblast growth factor 2 (Homo sapiens) (P09038 whole entry, looked up): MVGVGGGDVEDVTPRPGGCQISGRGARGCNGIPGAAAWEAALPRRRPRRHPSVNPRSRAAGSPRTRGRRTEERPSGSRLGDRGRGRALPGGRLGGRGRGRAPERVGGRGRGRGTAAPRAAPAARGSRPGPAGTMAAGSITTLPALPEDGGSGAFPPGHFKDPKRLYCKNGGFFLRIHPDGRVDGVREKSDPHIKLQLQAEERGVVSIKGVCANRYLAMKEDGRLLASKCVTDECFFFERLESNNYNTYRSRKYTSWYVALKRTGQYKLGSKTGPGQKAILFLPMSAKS
Chain of Concanavalin-A (Canavalia ensiformis) (P02866 whole entry, looked up): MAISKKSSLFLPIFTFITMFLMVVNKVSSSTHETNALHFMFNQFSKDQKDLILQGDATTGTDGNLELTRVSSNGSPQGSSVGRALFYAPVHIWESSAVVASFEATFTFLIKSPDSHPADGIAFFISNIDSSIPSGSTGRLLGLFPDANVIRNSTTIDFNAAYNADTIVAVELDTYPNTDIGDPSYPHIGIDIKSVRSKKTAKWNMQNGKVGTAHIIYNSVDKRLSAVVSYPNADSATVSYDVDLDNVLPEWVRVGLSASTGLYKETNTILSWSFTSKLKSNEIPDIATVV
Chain of Albumin (Bos taurus) (P02769 whole entry, looked up): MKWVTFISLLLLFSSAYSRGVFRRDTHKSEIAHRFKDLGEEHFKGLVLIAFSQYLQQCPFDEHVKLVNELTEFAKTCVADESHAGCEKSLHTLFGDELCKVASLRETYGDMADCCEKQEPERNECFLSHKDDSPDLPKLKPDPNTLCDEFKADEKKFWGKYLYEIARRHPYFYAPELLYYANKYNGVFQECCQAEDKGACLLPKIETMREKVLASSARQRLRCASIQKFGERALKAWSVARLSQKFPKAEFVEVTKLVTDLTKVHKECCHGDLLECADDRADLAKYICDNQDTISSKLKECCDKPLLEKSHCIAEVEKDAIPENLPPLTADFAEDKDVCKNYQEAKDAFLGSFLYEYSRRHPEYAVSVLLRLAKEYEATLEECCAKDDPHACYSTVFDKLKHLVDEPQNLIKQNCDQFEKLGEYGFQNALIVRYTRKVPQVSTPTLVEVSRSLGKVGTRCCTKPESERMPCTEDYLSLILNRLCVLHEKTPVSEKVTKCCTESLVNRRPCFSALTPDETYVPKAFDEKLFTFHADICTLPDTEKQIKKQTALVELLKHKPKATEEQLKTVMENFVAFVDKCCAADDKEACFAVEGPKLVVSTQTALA
Chain of Focal adhesion kinase 1 (Homo sapiens) (Q05397 whole entry, looked up): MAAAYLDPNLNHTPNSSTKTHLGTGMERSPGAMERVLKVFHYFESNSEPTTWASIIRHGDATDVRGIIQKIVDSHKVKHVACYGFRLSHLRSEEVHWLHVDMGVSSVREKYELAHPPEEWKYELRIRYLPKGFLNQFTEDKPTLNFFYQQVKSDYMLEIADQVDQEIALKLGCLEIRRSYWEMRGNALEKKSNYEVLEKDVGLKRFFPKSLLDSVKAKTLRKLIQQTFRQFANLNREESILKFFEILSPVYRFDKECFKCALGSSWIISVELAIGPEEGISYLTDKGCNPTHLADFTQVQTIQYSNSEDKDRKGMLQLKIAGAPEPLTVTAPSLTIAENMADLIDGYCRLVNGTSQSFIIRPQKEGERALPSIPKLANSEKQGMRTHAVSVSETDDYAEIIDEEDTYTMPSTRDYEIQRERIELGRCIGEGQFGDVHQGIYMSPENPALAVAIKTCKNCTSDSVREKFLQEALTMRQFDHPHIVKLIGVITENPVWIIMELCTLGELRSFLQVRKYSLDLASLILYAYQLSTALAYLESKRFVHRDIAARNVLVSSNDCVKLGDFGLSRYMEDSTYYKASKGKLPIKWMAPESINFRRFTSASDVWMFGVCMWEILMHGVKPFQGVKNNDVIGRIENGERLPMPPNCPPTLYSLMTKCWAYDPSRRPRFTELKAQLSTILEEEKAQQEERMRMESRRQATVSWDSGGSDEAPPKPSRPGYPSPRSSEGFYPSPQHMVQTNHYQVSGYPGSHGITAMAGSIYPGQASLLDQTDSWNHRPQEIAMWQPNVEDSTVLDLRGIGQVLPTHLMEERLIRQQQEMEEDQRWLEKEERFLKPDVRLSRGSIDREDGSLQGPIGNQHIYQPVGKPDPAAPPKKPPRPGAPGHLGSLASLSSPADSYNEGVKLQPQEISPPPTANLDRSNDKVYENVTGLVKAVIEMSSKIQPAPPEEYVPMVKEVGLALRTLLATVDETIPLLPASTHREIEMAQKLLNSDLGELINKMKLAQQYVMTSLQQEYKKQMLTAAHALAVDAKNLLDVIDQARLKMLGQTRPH
Chain of Follistatin (Homo sapiens) (P19883 whole entry, looked up): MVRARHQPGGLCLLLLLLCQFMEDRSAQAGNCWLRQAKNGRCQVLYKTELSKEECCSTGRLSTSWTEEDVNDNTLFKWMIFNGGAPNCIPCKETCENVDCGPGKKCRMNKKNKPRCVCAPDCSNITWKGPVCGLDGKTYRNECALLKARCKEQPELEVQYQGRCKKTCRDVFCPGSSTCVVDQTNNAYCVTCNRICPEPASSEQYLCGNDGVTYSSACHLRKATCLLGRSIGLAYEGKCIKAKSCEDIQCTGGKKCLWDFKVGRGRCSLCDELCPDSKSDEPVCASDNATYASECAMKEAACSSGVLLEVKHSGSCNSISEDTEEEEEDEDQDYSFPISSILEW

| SMILES | composite z-score (Albumin (Bos taurus)) | composite Z-score [1] | composite z-score [2] | composite z-score [3] | composite z-score [4] | composite z-score [5] | composite z-score [6] | composite z-score (Sam68 (KHDRBS1)) | composite z-score [7] | composite z-score [8] | composite z-score [9] | composite z-score [10] | composite z-score [11] | composite z-score [12] | composite z-score [13] | composite z-score [14] | z-score [15] | composite z-score (Lefty1) | composite z-score [16] | z-score [17] |
| --- | --- | --- | --- | --- | --- | --- | --- | --- | --- | --- | --- | --- | --- | --- | --- | --- | --- | --- | --- | --- |
| C=C(CCCC)/C(=C/C[C@H](OC(=O)c1ccncc1)c1ccc(CO)o1)c1cnc2ccccc2c1 | 0.295 | -0.0961 (inactive) | 0.227 | -0.0942 | 0.84 | 0.368 | 0.0647 | 1.3 | 0.699 | 1.04 | 0.475 | 1.18 | 0.291 | 0.0311 | 1.38 | 0.722 | 1.45 | 1.38 | 1.28 | -2.94 (inactive) |
| C=CCC(OC(C)=O)[C@@H]1[C@@H](N(Cc2ccc(-c3cccc(C(F)(F)F)c3)o2)C(=O)c2ccc(-c3ccccc3)cc2)c2cc(OCCCO)ccc2N1C(=O)Cc1ccc(OC)cc1 (stereo not given in full) | -0.84 | 0.298 (inactive) | -0.0647 | -0.0832 | -0.149 | -0.249 | -0.231 | -0.836 | -0.0712 | -1.26 | -0.729 | 0.0685 | -0.0642 | -0.407 | 0.451 | -0.196 | 1.65 | -0.128 | 0.15 | -0.626 (inactive) |
| COCCOC(=O)N1C(=O)[C@@]2(c3cc(C#CCNC(N)=O)ccc31)[C@H](c1ccccc1OCCO)N1[C@H](c3ccccc3)[C@H](c3ccccc3)OC(=O)[C@H]1[C@@H]2C(=O)Nc1nc2ccccc2s1 | 0.598 | 0.564 (inactive) | -0.0391 | -0.0817 | 0.439 | 0.862 | 0.292 | 1.12 | 0.0611 | 1.03 | 0.3 | 0.965 | 0.374 | 0.283 | 1.17 | 0.271 | -2.07 | 0.591 | 1.04 | -1.87 (inactive) |
| O=C(N1CCCCC1)[C@@]1(Cc2ccccc2)N=C(c2ccc(OCCCO)cc2)O[C@H]1c1ccccc1 | 0.955 | 0.0926 (inactive) | 0.214 | 0.308 | 0.797 | 3 | 0.849 | 1.23 | -1.34 | 1.11 | 2.02 | 1.07 | 1.42 | 0.124 | 0.622 | -0.12 | -0.741 | -0.341 | 1.07 | -1.52 (inactive) |
| CC(C)CCC[C@@H](C)[C@H]1CC[C@@]2(C)C3=C(CC[C@]12C)[C@@]1(C)CC[C@H](OC(=O)CCl)C(C)(C)C1CC3 (stereo not given in full) | 0.256 | 0.222 (inactive) | 0.183 | -0.0829 | 0.153 | 0.555 | -0.0674 | 0.404 | 0.549 | 0.47 | -0.107 | 0.708 | 0.272 | 0.649 | 0.409 | 0.363 | 1.35 | 0.327 | 0.274 | -1.28 (inactive) |
| COCCOC(=O)N1C(=O)[C@@]2(c3cc(C#CC4(O)CCCCCC4)ccc31)[C@H](c1ccccc1OCCO)N1[C@H](c3ccccc3)[C@H](c3ccccc3)OC(=O)[C@H]1[C@@H]2C(=O)Nc1nc2ccccc2s1 | 0.655 | -0.344 (inactive) | -0.0942 | -0.0843 | 0.53 | 1.16 | 0.417 | 1.16 | 0.478 | 1.18 | 1.84 | 1.21 | 0.862 | 0.805 | 1.39 | 1.16 | -1.56 | 1.5 | 1.14 | -2.53 (inactive) |
| CC(C)(C)OC(=O)CC[C@@]12N=C(c3ccc(OCCCO)cc3)O[C@@H]1c1ccccc1CN(Cc1ccccc1)C2=O | -0.478 | 0.976 (inactive) | 0.0026 | -0.11 | 0.418 | 1.73 | -0.0961 | 1.31 | -0.0229 | 1.1 | 2.46 | 1.18 | 1.36 | 0.357 | 1.32 | 1.43 | 1.09 | 0.377 | 0.438 | -1.59 (inactive) |
| NC(=O)NCC#Cc1ccc2c(c1)[C@]1(C(=O)N2)[C@H](c2ccc(OCCO)cc2)N2[C@H](c3ccccc3)[C@H](c3ccccc3)OC(=O)[C@H]2[C@@H]1C(=O)Nc1nc2ccccc2s1 | -0.0355 | -0.883 (inactive) | -0.132 | -0.0629 | 0.0165 | 0.966 | 0.436 | -0.112 | 0.175 | 0.0806 | -0.609 | 0.123 | 0.0616 | 0.0886 | 0.923 | -0.292 | -2.17 | -0.609 | 0.244 | -2.15 (inactive) |
| COc1ccc(C#Cc2ccc3c(c2)[C@]2(C(=O)N3)[C@H](c3ccc(O)cc3)N3[C@H](c4ccccc4)[C@H](c4ccccc4)OC(=O)[C@H]3[C@@H]2C(N)=O)cc1 | -0.524 | 1.08 (inactive) | -0.299 | -0.147 | 0.662 | 1.25 | 0.0742 | 0.278 | -1.54 | -0.211 | 2.17 | -0.0669 | 0.627 | -0.063 | -0.482 | -0.617 | -1.59 | -0.9 | -0.0907 | -1.44 (inactive) |
| CC1CC/C=C\[C@H]2OC34C=CCN(C(C)C)C(=O)[C@H]3N(C(CO)C(C)C)C(=O)[C@@H]4C2C(=O)O1 (stereo not given in full) | -0.314 | -0.481 (inactive) | -0.15 | -0.125 | 0.831 | 0.669 | -0.0978 | -1.57 | -1.36 | -2.39 | -1.64 | -2 | 1 | -1.9 | -0.459 | -0.294 | 1.01 | -1.02 | -2.12 | -1.3 (inactive) |
| CCCCCCC#C[Si](O[C@H](c1ccccc1)c1cn(Cc2ccccc2)nn1)(C(C)C)C(C)C | 0.0774 | 0.131 (inactive) | -0.0918 | -0.182 | 0.273 | 0.0604 | 0.155 | 0.458 | 0.187 | 0.132 | 0.254 | 0.262 | -0.326 | -0.418 | 0.126 | 0.594 | 4.41 | 0.806 | -0.349 | -1.15 (inactive) |

— PubChem BioAssay
